In PubChem BioAssay (EPA / NIEHS):
Where “and” joins values, the source holds several entries; their conditions need not be identical. Equal entries are not always repeated. Where a structure was tested more than once in an assay, its records may differ in their call. Calls of active or inactive are those of the source. Rule for the calls: active = hit-call score of the fitted dose curve at least 0.9, where 1 is the maximum; inactive = score below 0.9.

What was measured:
[1] = APR_HepG2_NuclearSize_72hr: Apredica 72-hour HepG2 Assay for Nuclear Size (AID 2282925); conditions: high-content imaging, actives raise or lower the signal
Method in brief: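 Read-out: nuclear diameter from Hoechst 33342 images (ArrayScan, 20x, six fields/well), via cell-cycle image analysis. HepG2 were dosed 0.39–200 uM for 72 hr in 0.5% DMSO. Bidirectional fit relative to DMSO.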

[2] = ATG_CRE_CIS: Attagene CIS-FACTORIAL HepG2 Assay for human cAMP Responsive Element (CRE) binding protein 3 (AID 2282926); conditions: HepG2 CRE cis-reporter, Attagene multiplexed mRNA; actives raise or lower the signal
Method in brief: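 Cells carrying cis-regulated reporter constructs respond through their own endogenous factors. After 24 h treatment, RNA is reverse-transcribed, amplified, labelled and sized by capillary electrophoresis; up- and down-regulation are both scored against vehicle.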

[3] = target: CCAAT/enhancer-binding protein beta (Homo sapiens) (UniProt P17676); assay: ATG_C_EBP_CIS: Attagene CIS-FACTORIAL HepG2 Assay for human CCAAT/Enhancer Binding Protein (C/EBP) beta (AID 2282927); conditions: HepG2 Attagene cis-factorial transcription factor reporter; actives raise or lower the signal
CCAAT/enhancer-binding protein beta (Homo sapiens), sequence (P17676 whole entry, looked up): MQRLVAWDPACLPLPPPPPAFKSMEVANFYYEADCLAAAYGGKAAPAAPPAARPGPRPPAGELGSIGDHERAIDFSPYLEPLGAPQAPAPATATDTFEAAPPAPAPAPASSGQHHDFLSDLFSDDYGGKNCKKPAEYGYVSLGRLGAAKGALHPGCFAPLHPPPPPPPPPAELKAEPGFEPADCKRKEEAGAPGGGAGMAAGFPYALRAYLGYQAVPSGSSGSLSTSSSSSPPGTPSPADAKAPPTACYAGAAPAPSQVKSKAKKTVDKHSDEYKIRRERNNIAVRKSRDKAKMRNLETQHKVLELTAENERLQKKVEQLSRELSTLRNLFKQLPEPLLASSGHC
Method in brief: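 HepG2, transient MRTU transfection, 24 h treatment. RT-PCR plus CE fluorescence; DMSO negative control, bidirectional fit.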

[4] = ATG_CMV_CIS: Attagene CIS-FACTORIAL HepG2 Assay for human CMV (Internal Marker) (AID 2282928); conditions: HepG2 CMV promoter reporter, transcription factor profiling; actives raise or lower the signal;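 note: endpoint acts as a background internal control marker rather than a target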
Method in brief: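 Bidirectional fits against DMSO are applied to reporter mRNA, read by RT-PCR with capillary electrophoresis, from HepG2 cells exposed 24 h. The endpoint serves as an internal CMV background marker within the cis-factorial reporter panel.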

[5] = ATG_DR4_LXR_CIS: Attagene CIS-FACTORIAL HepG2 Assay for human Liver X Receptor (LXR), DR4 submotif (AID 2282929); conditions: HepG2 Attagene DR4 cis-reporter, mRNA transcription; actives raise or lower the signal
Method in brief: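 HepG2 cells transiently transfected with cis-promoter-driven multiplexed reporter units (DR4 element) were dosed for 24 h. Reporter mRNA was quantified by RT-PCR, fluorescent primer extension, HpaI digestion and capillary electrophoresis; bidirectional fitting versus DMSO baseline.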

[6] = target: Aryl hydrocarbon receptor (Homo sapiens) (UniProt P35869); assay: ATG_Ahr_CIS: Attagene CIS-FACTORIAL HepG2 Assay for human Aryl Hydrocarbon Receptor (Ahr) (AID 2282930); conditions: HepG2 AhR cis-factorial reporter transcription; actives raise or lower the signal
Aryl hydrocarbon receptor (Homo sapiens), sequence (P35869 whole entry, looked up): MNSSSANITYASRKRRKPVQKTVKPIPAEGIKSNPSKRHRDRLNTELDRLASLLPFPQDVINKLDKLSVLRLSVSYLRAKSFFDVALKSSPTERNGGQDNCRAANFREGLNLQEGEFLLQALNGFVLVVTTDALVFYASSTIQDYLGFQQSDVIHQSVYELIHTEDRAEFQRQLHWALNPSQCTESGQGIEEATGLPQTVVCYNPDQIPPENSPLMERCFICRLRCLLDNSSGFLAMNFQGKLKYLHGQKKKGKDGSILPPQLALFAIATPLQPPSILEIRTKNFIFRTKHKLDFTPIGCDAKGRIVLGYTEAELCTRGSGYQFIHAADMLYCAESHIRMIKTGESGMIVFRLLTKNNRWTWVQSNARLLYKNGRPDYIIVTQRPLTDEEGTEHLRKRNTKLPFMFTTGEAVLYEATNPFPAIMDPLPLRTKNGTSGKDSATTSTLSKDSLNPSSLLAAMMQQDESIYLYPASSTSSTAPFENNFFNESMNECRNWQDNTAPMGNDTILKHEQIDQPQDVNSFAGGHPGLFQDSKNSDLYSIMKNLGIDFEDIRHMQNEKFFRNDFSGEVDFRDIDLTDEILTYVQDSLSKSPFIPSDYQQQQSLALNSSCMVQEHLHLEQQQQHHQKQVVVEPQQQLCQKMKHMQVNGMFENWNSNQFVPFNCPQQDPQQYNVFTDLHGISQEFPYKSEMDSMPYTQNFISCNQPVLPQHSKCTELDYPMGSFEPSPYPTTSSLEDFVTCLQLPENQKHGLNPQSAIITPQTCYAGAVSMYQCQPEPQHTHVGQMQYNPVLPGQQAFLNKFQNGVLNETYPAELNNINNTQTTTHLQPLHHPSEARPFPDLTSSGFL
Method in brief: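 Endogenous factor activity is tracked through cis-promoter reporter units transfected into HepG2 cells. Transcript levels at 24 h are read by fluorescent RT-PCR and capillary electrophoresis, with activity in either direction scored relative to DMSO.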

[7] = ATG_AP_1_CIS: Attagene CIS-FACTORIAL HepG2 Assay for human Activator Protein 1 (AP-1) (AID 2282931); conditions: HepG2 Attagene cis-factorial AP-1 reporter mRNA; actives raise or lower the signal
Method in brief: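 HepG2 cells transiently transfected with cis-element-driven multiplex reporter units; 24 h compound exposure. Reporter mRNA quantified by RT-PCR, FAM-labelled fragments resolved by capillary electrophoresis; bidirectional fit versus DMSO baseline.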

[8] = ATG_AP_2_CIS: Attagene CIS-FACTORIAL HepG2 Assay for human Activator Protein 2 (AP-2) (AID 2282932); conditions: HepG2 AP-2 cis-reporter, Attagene transcription factor profiling; actives raise or lower the signal
Method in brief: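 Read-out: fluorescent reporter mRNA via RT-PCR and capillary electrophoresis, 24 h post-dose in transiently transfected HepG2. Endogenous factors drive cis-promoter reporters; gain or loss of signal fitted bidirectionally against DMSO.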

[9] = ATG_BRE_CIS: Attagene CIS-FACTORIAL HepG2 Assay for human Bone Morphogenetic Protein (BMP) Response Element (BRE) (AID 2282933); conditions: HepG2 BMP response element reporter, Attagene transcription factor profiling; actives raise or lower the signal
Method in brief: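 A HepG2 multiplex reporter system measured inducible reporter mRNA 24 h post-dosing. Detection: RT-PCR, 6-FAM primer extension, HpaI digestion, capillary electrophoresis. Activity fitted bidirectionally relative to DMSO.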

[10] = target: Retinoic acid receptor alpha (Homo sapiens) (UniProt P10276); assay: ATG_DR5_RAR_CIS: Attagene CIS-FACTORIAL HepG2 Assay for human Retinoic Acid Receptor Alpha (RARE), DR5 submotif (AID 2282934); conditions: HepG2 Attagene cis-factorial RARE DR5 reporter, mRNA; actives raise or lower the signal;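 for AC50: reporter responds to endogenous RAR alpha beta and gamma in HepG2 not RARA alone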
Retinoic acid receptor alpha (Homo sapiens), sequence (P10276 whole entry, looked up): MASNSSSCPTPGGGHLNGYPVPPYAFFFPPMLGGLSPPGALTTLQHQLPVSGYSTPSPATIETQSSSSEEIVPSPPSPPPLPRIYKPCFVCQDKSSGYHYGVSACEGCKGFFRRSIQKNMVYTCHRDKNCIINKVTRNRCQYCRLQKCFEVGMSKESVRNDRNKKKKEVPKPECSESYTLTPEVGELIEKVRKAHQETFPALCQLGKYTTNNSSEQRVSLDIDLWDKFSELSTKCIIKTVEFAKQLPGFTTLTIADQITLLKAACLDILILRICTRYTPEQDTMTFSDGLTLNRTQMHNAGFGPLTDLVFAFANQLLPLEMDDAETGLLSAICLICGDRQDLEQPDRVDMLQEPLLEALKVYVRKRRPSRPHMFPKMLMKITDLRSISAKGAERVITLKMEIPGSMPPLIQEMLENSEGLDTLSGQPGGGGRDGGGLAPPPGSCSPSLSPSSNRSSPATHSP
Method in brief: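 After 24 h of chemical exposure, transiently transfected HepG2 cells were lysed for total RNA; the DR5-regulated reporter transcript was quantified via RT-PCR and capillary electrophoresis, with activity fitted bidirectionally against DMSO.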

[11] = target: Transcription factor E2F1 (Homo sapiens) (UniProt Q01094); assay: ATG_E2F_CIS: Attagene CIS-FACTORIAL HepG2 Assay for human E2F Transcription Factor 1 (AID 2282935); conditions: HepG2 Attagene cis-reporter, E2F reporter RNA transcripts; actives raise or lower the signal
Transcription factor E2F1 (Homo sapiens), sequence (Q01094 whole entry, looked up): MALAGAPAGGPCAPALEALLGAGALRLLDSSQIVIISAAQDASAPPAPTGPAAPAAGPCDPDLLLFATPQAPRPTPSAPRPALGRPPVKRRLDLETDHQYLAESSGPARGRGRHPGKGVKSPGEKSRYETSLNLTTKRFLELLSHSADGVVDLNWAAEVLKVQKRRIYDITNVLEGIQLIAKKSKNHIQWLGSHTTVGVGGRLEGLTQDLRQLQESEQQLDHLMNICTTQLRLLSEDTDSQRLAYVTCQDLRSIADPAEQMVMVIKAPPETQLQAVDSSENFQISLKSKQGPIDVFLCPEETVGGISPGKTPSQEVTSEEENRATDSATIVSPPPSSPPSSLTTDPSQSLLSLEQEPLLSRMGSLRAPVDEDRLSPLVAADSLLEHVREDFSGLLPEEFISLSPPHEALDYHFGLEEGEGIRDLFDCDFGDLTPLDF
Method in brief: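 Transient MRTU transfection of HepG2; 24 h compound exposure; RNA → oligo(dT) RT → PCR → FAM label → HpaI cut → CE fluorescence. Gain/loss of signal fit against DMSO.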

[12] = ATG_E_Box_CIS: Attagene CIS-FACTORIAL HepG2 Assay for human Enhancer Box (E-box) (AID 2282936); conditions: HepG2 E-box cis-reporter transcription, actives raise or lower the signal
Method in brief: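 Transiently transfected HepG2, endogenous TF-driven reporters, 24 h dosing. Readout: RT-PCR plus capillary electrophoresis of fluorescent reporter fragments. Gain or loss of signal fitted bidirectionally against DMSO baseline.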

[13] = ATG_M_61_CIS: Attagene CIS-FACTORIAL HepG2 Assay for M61 Transcription Factor (Internal Marker) (AID 2282937); conditions: HepG2 Attagene CIS-FACTORIAL M61 internal marker reporter; actives raise or lower the signal
Method in brief: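 HepG2 cells transiently transfected with cis-element-driven multiple reporter transcription units, dosed for 24 h. Reporter mRNA measured by RT-PCR, 6-FAM primer-extension labelling, HpaI digestion and capillary electrophoresis; bidirectional fit versus DMSO baseline.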

[14] = ATG_EGR_CIS: Attagene CIS-FACTORIAL HepG2 Assay for human Early Growth Response 1 (EGR1) (AID 2282938); conditions: HepG2 Attagene CIS-FACTORIAL EGR reporter mRNA; actives raise or lower the signal
Method in brief: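 HepG2 cells transiently transfected with cis-promoter-driven multiplexed reporter transcription units; reporter mRNA measured 24 h after compound dosing by RT-PCR, 6-FAM primer extension, HpaI digestion and capillary electrophoresis. Bidirectional fit versus DMSO baseline.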

[15] = ATG_M_19_CIS: Attagene CIS-FACTORIAL HepG2 Assay for M19 Transcription Factor (Internal Marker) (AID 2282939); conditions: HepG2 Attagene CIS-FACTORIAL M19 internal marker reporter; actives raise or lower the signal
Method in brief: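 Chemical-treated HepG2 (24 h) with MRTU constructs; reporter transcripts detected by fluorescent RT-PCR fragment analysis on capillary electrophoresis. Internal background marker, DMSO as baseline.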

[16] = ATG_Ets_CIS: Attagene CIS-FACTORIAL HepG2 Assay for human Erythroblast Transformation Specific (ETS) (AID 2282941); conditions: HepG2 ETS cis-reporter transcription, actives raise or lower the signal
Method in brief: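 Endogenous transcription factor activity read as reporter mRNA via RT-PCR and capillary electrophoresis, with gain or loss fitted bidirectionally against DMSO. Human HepG2 liver cells, transiently transfected CIS reporter constructs, 24 h exposure.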

[17] = ATG_FoxO_CIS: Attagene CIS-FACTORIAL HepG2 Assay for human Forkhead box O (FoxO) (AID 2282943); conditions: HepG2 Attagene cis-reporter, FoxO element, mRNA; actives raise or lower the signal
Method in brief: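 Transfected HepG2 reporter cells exposed to test chemical for 24 h; reporter RNA measured by reverse transcription, PCR and fluorescent capillary electrophoresis; curves fitted for increases and decreases against DMSO.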

[18] = ATG_GATA_CIS: Attagene CIS-FACTORIAL HepG2 Assay for human GATA Binding Protein (AID 2282944); conditions: HepG2 GATA cis-element reporter, Attagene multiplex mRNA; actives raise or lower the signal
Method in brief: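 Transfected cis-reporter HepG2 cells were treated with chemicals for 24 hours. Total RNA was then converted to cDNA, amplified with reporter-specific primers and analysed by fluorescent capillary electrophoresis, using DMSO-treated wells as baseline.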

[19] = ATG_ERE_CIS: Attagene CIS-FACTORIAL HepG2 Assay for Estrogen Response Element (ERE) (AID 2282940); conditions: HepG2 ERE cis-reporter, Attagene RNA transcript; actives raise or lower the signal
Method in brief: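 Human liver cells (HepG2) bearing transiently transfected, promoter-regulated reporter units were exposed 24 h. Reporter mRNA induction was detected by capillary electrophoresis of labelled RT-PCR products and fitted bidirectionally to DMSO.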

[20] = target: Hepatocyte nuclear factor 3-beta (Homo sapiens) (UniProt Q9Y261); assay: ATG_FoxA2_CIS: Attagene CIS-FACTORIAL HepG2 Assay for human Forkhead box A2 (FOXA2) (AID 2282942); conditions: HepG2 cis-reporter transcription factor activity, 24 h; actives raise or lower the signal
Hepatocyte nuclear factor 3-beta (Homo sapiens), sequence (Q9Y261 whole entry, looked up): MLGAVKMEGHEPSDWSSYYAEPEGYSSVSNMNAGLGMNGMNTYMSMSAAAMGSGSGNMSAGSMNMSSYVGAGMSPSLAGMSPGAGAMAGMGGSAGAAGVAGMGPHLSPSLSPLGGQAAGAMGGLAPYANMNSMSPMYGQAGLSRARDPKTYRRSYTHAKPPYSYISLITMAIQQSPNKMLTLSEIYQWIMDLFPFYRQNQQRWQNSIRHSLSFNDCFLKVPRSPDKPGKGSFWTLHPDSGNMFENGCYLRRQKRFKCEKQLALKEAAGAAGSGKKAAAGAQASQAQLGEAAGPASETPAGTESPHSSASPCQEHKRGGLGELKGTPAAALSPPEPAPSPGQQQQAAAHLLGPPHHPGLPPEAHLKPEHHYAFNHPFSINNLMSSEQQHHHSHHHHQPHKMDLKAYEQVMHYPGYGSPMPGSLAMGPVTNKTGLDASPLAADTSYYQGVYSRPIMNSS
Method in brief: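 HepG2 cells transiently transfected with multiple cis-regulated reporter transcription units, dosed for 24 h. Reporter mRNA measured by RT-PCR, 6-FAM labelling, HpaI digestion and capillary electrophoresis; bidirectional fitting against DMSO baseline.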

Measured: AC50

CCC(C)(C)C1CCC(O)CC1 (stereo unspecified)
active: [5] 172 µM | [6] 48.2 µM
inactive: [1] | [2] | [3] | [4] | [5] | [6] | [7] | [8] | [9] | [10] | [11] | [12] | [13] | [14] | [15] | [16] | [17] | [18]

C=C(C)C(=O)OCCC(F)(F)C(F)(F)C(F)(F)C(F)(F)C(F)(F)C(F)(F)F
inactive: [1] | [2] | [3] | [4] | [5] | [6] | [7] | [8] | [9] | [11] | [12] | [13] | [14] | [15] | [16] | [20] | [17] | [18]
active: [6] 54.4 µM | [19] 57.4 µM and 150 µM

c1ccc2c(c1)ccc1ccccc12
not listed: [19] | [20]
inactive: all other assays above

CC[C@H](c1ccc(O)cc1)[C@@H](CC)c1ccc(O)cc1
active: [4] 12.5 µM and 11.1 µM and 7.79 µM | [5] 11.1 µM and 11 µM | [14] 11.1 µM | [19] 1.02 nM and 3.79 nM and 1.01 nM
inactive: [1] | [2] | [3] | [5] | [6] | [8] | [9] | [11] | [12] | [13] | [14] | [15] | [16] | [17] | [18]

COC(=O)CCCCC(=O)OC
not listed: [19]
inactive: all other assays above

O=C(/C=C/c1ccc(O)cc1)CC(=O)/C=C/c1ccc(O)cc1
active: [1] 49.4 µM | [4] 77.7 µM | [5] 18.9 µM | [7] 62 µM | [8] 100 µM | [12] 26.7 µM | [14] 11.5 µM
not listed: [19] | [20]
inactive: all other assays above

COc1cc(CCC(=O)CC(=O)CCc2ccc(O)c(OC)c2)ccc1O
not listed: [19]
inactive: all other assays above

CCOC(=O)CC(O)(CC(=O)OCC)C(=O)OCC
not listed: [19]
inactive: all other assays above

CCN(CC)CCNc1ccc(CNC=O)c2sc3ccc(OC)cc3c(=O)c12
active: [2] 0.53 µM | [3] 0.879 µM | [7] 0.216 µM | [8] 0.496 µM | [9] 0.505 µM | [10] 0.457 µM | [16] 1.42 µM
not listed: [19]
inactive: all other assays above
